According to PubChem BioAssay (Tox21):
Records with an inconclusive call do not appear. A call without a number means that no potency is given here. Calls of active or inactive are those of the source. Unless noted, the call rests on the fitted dose curve; in most records, active means well fitted curve in the direction sought with a large enough effect in the repeat runs; inconclusive means weak or mixed curves; inactive means no such curve, though single readings can be large; an effect the other way counts as inactive or inconclusive.

Assays:
[1] = target: Androgen receptor (Homo sapiens) (UniProt P10275); assay: qHTS assay to identify small molecule antagonists of the androgen receptor (AR) signaling pathway using the MDA cell line in the presence of 0.5 nM R1881 (AID 1259243); further: nearly all actives have a fitted effect of over 50% in size
Androgen receptor (Homo sapiens), sequence (P10275 whole entry, looked up): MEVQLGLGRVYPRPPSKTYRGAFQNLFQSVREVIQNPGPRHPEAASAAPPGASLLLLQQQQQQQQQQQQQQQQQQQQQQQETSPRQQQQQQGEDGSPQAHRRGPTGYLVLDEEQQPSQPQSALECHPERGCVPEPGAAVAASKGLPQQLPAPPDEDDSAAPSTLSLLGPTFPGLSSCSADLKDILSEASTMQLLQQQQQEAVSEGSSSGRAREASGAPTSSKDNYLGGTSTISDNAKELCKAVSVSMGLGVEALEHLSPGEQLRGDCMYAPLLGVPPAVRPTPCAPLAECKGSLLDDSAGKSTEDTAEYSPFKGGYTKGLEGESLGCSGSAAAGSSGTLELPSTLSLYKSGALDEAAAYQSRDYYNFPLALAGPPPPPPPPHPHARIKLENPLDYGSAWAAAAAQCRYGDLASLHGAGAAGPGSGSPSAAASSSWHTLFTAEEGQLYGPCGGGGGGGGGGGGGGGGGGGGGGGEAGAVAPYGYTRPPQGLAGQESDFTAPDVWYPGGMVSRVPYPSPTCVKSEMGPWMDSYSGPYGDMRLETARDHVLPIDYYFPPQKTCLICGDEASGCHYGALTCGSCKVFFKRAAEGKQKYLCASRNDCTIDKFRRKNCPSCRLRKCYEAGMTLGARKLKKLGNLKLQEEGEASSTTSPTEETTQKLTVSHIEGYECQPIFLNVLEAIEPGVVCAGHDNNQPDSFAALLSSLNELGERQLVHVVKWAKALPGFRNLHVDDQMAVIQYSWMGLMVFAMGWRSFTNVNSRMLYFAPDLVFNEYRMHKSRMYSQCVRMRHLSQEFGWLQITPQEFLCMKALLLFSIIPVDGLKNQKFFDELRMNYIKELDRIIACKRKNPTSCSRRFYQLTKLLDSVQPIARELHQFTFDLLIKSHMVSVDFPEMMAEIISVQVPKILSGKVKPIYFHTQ
Procedure, shortened: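 MDA-kb2 cells (MMTV-luciferase, responsive to AR and GR) at 3,000/well, rested 5 h at 37C, 0% CO2, then given compounds plus 0.5 nM R1881 (final) for 16 hr. Luciferase read with ONE-Glo after 30 min at room temperature.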

[2] = target: Estrogen receptor (Homo sapiens) (UniProt P03372); assay: qHTS assay to identify small molecule antagonists of the estrogen receptor alpha (ER-alpha) signaling pathway using the BG1 cell line in the presence of 0.1 nM 17-beta-estradiol (AID 1259244); further: nearly all actives have a fitted effect of over 50% in size; further: potency means the concentration at half of the fitted maximal effect
Estrogen receptor (Homo sapiens), sequence (P03372 whole entry, looked up): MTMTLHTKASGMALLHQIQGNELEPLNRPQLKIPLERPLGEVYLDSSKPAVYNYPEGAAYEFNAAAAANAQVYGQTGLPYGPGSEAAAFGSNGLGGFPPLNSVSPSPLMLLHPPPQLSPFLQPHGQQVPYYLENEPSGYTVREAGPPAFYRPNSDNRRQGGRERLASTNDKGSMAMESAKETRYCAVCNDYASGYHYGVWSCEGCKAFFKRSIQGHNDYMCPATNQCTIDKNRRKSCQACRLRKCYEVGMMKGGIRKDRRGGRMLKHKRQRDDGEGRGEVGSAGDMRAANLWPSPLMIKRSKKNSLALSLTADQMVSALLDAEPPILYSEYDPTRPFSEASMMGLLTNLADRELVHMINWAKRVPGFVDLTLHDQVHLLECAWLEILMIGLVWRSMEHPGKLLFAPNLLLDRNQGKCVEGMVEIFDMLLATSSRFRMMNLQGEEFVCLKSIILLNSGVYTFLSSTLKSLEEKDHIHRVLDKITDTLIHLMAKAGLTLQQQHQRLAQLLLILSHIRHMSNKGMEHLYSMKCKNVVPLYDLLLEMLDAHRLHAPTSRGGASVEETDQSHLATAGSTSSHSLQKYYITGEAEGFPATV
Procedure, shortened: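 VM7Luc4E2 cells (endogenous full-length ER-alpha, 4×ERE-luciferase), kept 5 days in phenol red-free, charcoal-stripped FBS medium; 4,000 cells/well. Compounds added with 0.1 nM (final) 17beta-estradiol, 22 hr at 37C; luminescence read with ONE-Glo after 30 min.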

[3] = qHTS assay to identify small molecule HDAC inhibitors (AID 1259364); further: top concentration of the series differs between compounds; nearly all actives have a fitted effect of over 45% in size
Procedure, shortened: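 Wild-type HCT-116 cells, plated overnight at 37 C, exposed to compounds 2 hr at 37 C; luminogenic HDAC-Glo substrate then added 30 min at room temperature. Luminescence reports relative endogenous class I/II HDAC activity.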

[4] = qHTS assay to identify small molecule HDAC inhibitors - cell viability counter screen (AID 1259365); further: series mostly up to about 92 µM; nearly all actives have a fitted effect of over 50% in size
Procedure, shortened: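 CellTiter-Glo luminescence (30 min, room temperature) reported viability after a 2 h compound exposure at 37 C. Cells: wild-type HCT-116, 1,500 per well, seeded the night before.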

[5] = qHTS assay to identify small molecule agonists of the sonic hedgehog signaling (Shh) pathway - cell viability counter screen (AID 1259366); further: nearly all actives have a fitted effect of over 50% in size; further: potency means the concentration at half of the fitted maximal effect
Procedure, shortened: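 Cytotoxicity counter screen: CellTiter-Fluor reagent added after 23 h compound exposure, then 1 h at 37C and fluorescence read. Cells were 3T3 Gli1-Luc, seeded 2,000 per well and dosed 4 h post-plating.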

[6] = qHTS assay to identify small molecule antagonists of the sonic hedgehog signaling (Shh) pathway - cell viability counter screen (AID 1259367); further: nearly all actives have a fitted effect of over 55% in size; further: potency means the concentration at half of the fitted maximal effect
Procedure, shortened: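 After a 4 hr settling period, 3T3 Gli1-Luc cells were treated with DMSO-dissolved chemicals and conditioned medium, kept 24 hr at 37C in 5% CO2, and assayed for viability by CellTiter-Fluor fluorescence following 1 hr reagent incubation.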

[7] = qHTS assay to identify small molecule antagonists of the sonic hedgehog signaling (Shh) pathway (AID 1259369; calls by dose curve; further: nearly all actives have a fitted effect of over 45% in size; further: potency means the concentration at half of the fitted maximal effect)
Procedure, shortened: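 NIH/3T3-derived Gli1-Luc reporter cells plated 4 h, dosed with compound, then stimulated with conditioned medium for 24 h at 37 C. Firefly luciferase luminescence read after 30 min with detection reagent at room temperature.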

[8] = target: Estrogen receptor beta (Homo sapiens) (UniProt Q92731); assay: qHTS assay to identify small molecule agonists of the estrogen receptor beta (ER-beta) signaling pathway (AID 1259377; active means well fitted activation curve with a large enough effect in the signal ratio in the repeat runs, not every such curve was filed as active; the % refers to the signal ratio)
Estrogen receptor beta (Homo sapiens), sequence (Q92731 whole entry, looked up): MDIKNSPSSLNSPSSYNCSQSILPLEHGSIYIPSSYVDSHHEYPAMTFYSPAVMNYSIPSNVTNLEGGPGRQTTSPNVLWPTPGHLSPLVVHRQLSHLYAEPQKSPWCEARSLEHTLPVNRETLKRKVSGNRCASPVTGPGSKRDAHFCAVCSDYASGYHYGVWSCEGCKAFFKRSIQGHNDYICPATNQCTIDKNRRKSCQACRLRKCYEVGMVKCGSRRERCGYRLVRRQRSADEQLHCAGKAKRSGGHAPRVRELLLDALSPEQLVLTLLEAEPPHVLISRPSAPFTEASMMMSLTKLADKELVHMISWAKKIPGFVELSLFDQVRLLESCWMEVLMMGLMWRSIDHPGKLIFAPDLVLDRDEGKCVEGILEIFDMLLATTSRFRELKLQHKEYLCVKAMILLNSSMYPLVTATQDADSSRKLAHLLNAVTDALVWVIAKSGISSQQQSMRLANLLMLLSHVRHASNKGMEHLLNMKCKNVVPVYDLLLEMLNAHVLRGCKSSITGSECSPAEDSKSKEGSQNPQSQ
Procedure, shortened: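 Ratiometric beta-lactamase FRET read-out came after 2 h substrate loading at room temperature. It followed 16 h compound treatment at 37C of GripTite HEK293T cells carrying a UAS-bla reporter, plated in 2% charcoal-stripped FBS medium.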

[9] = target: Estrogen receptor beta (Homo sapiens) (UniProt Q92731); assay: qHTS assay to identify small molecule antagonists of the estrogen receptor beta (ER-beta) signaling pathway (AID 1259378; active means well fitted inhibition curve with a large enough effect in the signal ratio in the repeat runs, not every such curve was filed as active; the % refers to the signal ratio; further: potency means the concentration at half of the fitted maximal effect)
Procedure, shortened: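 ER-beta-UAS-bla HEK293T (GripTite) cells in 2% charcoal-stripped FBS medium were preincubated 6 hr at 37C, dosed with compound, then stimulated with 1 nM E2 (final) for 16 hr; beta-lactamase reporter read by B/G FRET fluorescence after 2 hr substrate loading.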

[10] = qHTS assay to identify small molecule agonists of the androgen receptor (AR) signaling pathway in the presence of an antagonist - cell viability counter screen (AID 1259379); further: nearly all actives have a fitted effect of over 25% in size; further: potency means the concentration at half of the fitted maximal effect
Procedure, shortened: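 MDA-kb2 cells (MMTV-luciferase, AR/GR), 3,000/well, 5 h attachment, then 3.0 µM nilutamide (final) and compounds at 15 concentrations. Viability by CellTiter-Fluor fluorescence after 16 h at 37 °C, 0% CO2, in the reporter wells.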

[11] = target: Androgen receptor (Homo sapiens) (UniProt P10275); assay: qHTS assay to identify small molecule agonists of the androgen receptor (AR) signaling pathway in the presence of an antagonist (AID 1259381; calls by dose curve; further: nearly all actives have a fitted effect of over 15% in size)
Procedure, shortened: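 MDA-kb2 cells carrying MMTV-luciferase (AR/GR responsive), 3,000 cells/well, co-treated with 3.0 uM nilutamide final. Compounds at 15 concentrations, 16 hr at 37C without CO2. Luciferase luminescence read after 30 min with ONE-Glo.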

[12] = qHTS assay to identify small molecule antagonists of the estrogen receptor beta (ER-beta) signaling pathway - cell viability counter screen (AID 1259382); further: nearly all actives have a fitted effect of over 55% in size; further: potency means the concentration at half of the fitted maximal effect
Procedure, shortened: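 ER-beta-UAS-bla HEK293T cells in 2% charcoal-stripped FBS medium, treated with compound plus 1 nM 17-beta-estradiol for 16 h at 37C. Viability read by CellTiter-Glo luminescence after 30 min at room temperature in the same wells.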

[13] = target: Estrogen receptor (Homo sapiens) (UniProt P03372); assay: qHTS assay to identify small molecule agonists of the estrogen receptor alpha (ER-alpha) signaling pathway in the presence of an antagonist (AID 1259383; calls by dose curve; further: top concentration of the series differs between compounds; nearly all actives have a fitted effect of over 15% in size)
Procedure, shortened: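 VM7Luc4E2 cells express endogenous full-length ER-alpha with an ERE-luciferase reporter and were hormone-deprived for 5 days. Compounds at 15 concentrations were added with 10.0nM ICI-182,780 for 22hr at 37C. Luminescence was read with ONE-Glo.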

[14] = qHTS assay to identify small molecule agonists or antagonists of the thyroid stimulating hormone receptor (TSHR) signaling pathway - wild type cell line counter screen (AID 1259384; calls by dose curve)
Procedure, shortened: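 Wild-type HEK293 cells were plated 18 h at 37 C/5% CO2, pin-dosed with compound plus Ro20-1724 medium, held 30 min at room temperature, then given cAMP-d2 and anti-cAMP-cryptate; fluorescence was read after 1 h. Fifteen concentrations, triplicate.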

[15] = target: Thyrotropin receptor (Homo sapiens) (UniProt P16473); assay: qHTS assay to identify small molecule antagonists of the thyroid stimulating hormone receptor (TSHR) signaling pathway (AID 1259385; calls by dose curve; further: nearly all actives have a fitted effect of over 20% in size)
Thyrotropin receptor (Homo sapiens), sequence (P16473 whole entry, looked up): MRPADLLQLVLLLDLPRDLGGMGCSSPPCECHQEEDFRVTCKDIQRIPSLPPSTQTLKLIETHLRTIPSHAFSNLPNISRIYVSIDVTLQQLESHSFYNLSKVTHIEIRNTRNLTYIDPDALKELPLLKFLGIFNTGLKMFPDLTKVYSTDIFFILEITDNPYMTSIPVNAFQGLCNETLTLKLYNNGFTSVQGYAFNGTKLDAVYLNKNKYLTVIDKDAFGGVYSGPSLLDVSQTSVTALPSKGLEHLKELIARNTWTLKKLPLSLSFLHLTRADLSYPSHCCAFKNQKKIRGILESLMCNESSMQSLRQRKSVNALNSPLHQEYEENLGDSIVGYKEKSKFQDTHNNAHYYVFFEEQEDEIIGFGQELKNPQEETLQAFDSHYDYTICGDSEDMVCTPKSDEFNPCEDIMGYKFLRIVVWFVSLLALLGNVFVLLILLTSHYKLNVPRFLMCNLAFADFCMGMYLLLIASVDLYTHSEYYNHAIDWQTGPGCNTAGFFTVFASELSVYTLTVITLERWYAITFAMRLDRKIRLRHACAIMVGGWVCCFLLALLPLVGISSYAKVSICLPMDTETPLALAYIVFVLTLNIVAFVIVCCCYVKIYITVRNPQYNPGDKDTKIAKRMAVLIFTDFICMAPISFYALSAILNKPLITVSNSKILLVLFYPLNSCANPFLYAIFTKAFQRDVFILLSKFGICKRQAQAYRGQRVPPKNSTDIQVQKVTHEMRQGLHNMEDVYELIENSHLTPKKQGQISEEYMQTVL
Procedure, shortened: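 TSHR-HEK293 cells were plated and held 18 h at 37C/5% CO2, then given compound plus Ro20-1724 and stimulated with TSH at 1.5 ng/mL final. After 30 min at room temperature, cAMP was detected with cAMP-d2/anti-cAMP-cryptate (1 h) by fluorescence.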

[16] = qHTS assay to identify small molecule agonists of the estrogen receptor alpha (ER-alpha) signaling pathway in the presence of an antagonist - cell viability counter screen (AID 1259386);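 further: cells exposed to compounds for 22 h at 37 °C before the viability read; nearly all actives have a fitted effect of over 30% in size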; further: potency means the concentration at half of the fitted maximal effect
Procedure, shortened: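 Cell viability in VM7Luc4E2 cells (endogenous full-length ER-alpha) measured by CellTiter-Fluor fluorescence in the same wells as the luciferase screen. Cells pre-cultured 5 days in charcoal-stripped serum, then treated 22 h with compounds at 15 concentrations plus 10.0nM ICI-182,780.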

[17] = qHTS assay to identify small molecule phospholipidosis (PLD) inducers (AID 1259344; active means well fitted curve in the direction sought with a large enough effect; an effect the other way counts as inactive or inconclusive)
Procedure, shortened: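 HepG2 cells grown on collagen I take up LipidTOX Red while exposed to compound for 24 h; after fixation they are imaged at 20x and pit metrics are extracted.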

[18] = qHTS assay to identify small molecule antagonists of the androgen receptor (AR) signaling pathway using the MDA cell line in the presence of 0.5 nM R1881 - cell viability counter screen (AID 1259242); further: nearly all actives have a fitted effect of over 45% in size
Procedure, shortened: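 MDA-kb2 cells (MMTV-luciferase, AR/GR responsive) were treated with compounds plus 0.5 nM R1881 (final) for 16 hr at 37C, 0% CO2. Viability was then read in the same wells as live-cell protease fluorescence (CellTiter-Fluor, 30 min).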

[19] = qHTS assay to identify small molecule agonists of the sonic hedgehog signaling (Shh) pathway (AID 1259368; calls by dose curve;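 further: NIH/3T3-derived 3T3Gli1-Luc cells carrying a stable Gli1-driven firefly luciferase reporter; series mostly up to about 92 µM; nearly all actives have a fitted effect of over 15% in size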)
Procedure, shortened: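 NIH/3T3-derived 3T3Gli1-Luc cells with stably integrated Gli1-driven firefly luciferase, 2,000 cells/well, compounds added after 4 hr. Incubated 24 hr at 37C, 5% CO2; luminescence read after 30 min with luciferase reagent at room temperature.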

[20] = qHTS assay to identify small molecule agonists of the estrogen receptor beta (ER-beta) signaling pathway - cell viability counter screen (AID 1259380); further: nearly all actives have a fitted effect of over 30% in size; further: potency means the concentration at half of the fitted maximal effect
Procedure, shortened: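 ER-beta-UAS-bla HEK293T cells in medium with 2% charcoal-stripped FBS, pre-incubated 6 hr, then treated 16 hr at 37C. Cytotoxicity read in the same wells by CellTiter-Glo luminescence after 30 min at room temperature.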

With FC(F)(F)c1cccc(Cl)c1 the Potency [1] was “inactive”, the Potency [2] was “inactive” and the Potency [3] was “inactive”. The Potency [4] was “inactive”, the Potency [5] was “inactive” and the Potency [6] was “inactive”. The Potency [7] was “inactive”, the Potency [8] was “inactive” and the Potency [9] was “inactive”. The Potency [10] was “inactive”, the outcome [11] was “inactive” and the Potency [12] was “inactive”. The Potency [13] was “inactive”, the outcome [14] was “inactive” and the Potency [15] was “inactive”. The Potency [16] was “inactive”.
In the case of CCCCCCCCCCCCOCCOCCOCCOCCOCCOCCOCCOCCOCCO, the Potency [2] is reported as 6.68 µM (active), the Potency [17] is reported as “inactive” and the Potency [3] is reported as “inactive”. For the same compound, the Potency [4] was “inactive”, the Potency [5] was “inactive” and the Potency [6] was “inactive”. The Potency [9] was 8.41 µM (active), the Potency [10] was 13.3 µM (active) and the Potency [12] was 29.8 µM (active). For the same compound, the Potency [13] was “inactive”, the outcome [14] was “inactive” and the Potency [15] was “inactive”. The Potency [16] was 23.7 µM (active).
With Cc1ccc(O)c(O)c1 the Potency [18] was “inactive”, the Potency [3] was “inactive” and the Potency [5] was 21.1 µM (active). The Potency [6] was 21.1 µM (active), the Potency [19] was “inactive” and the Potency [7] was 5.29 µM (active). For the same compound, the Potency [8] was “inactive”, the Potency [10] was “inactive” and the Potency [20] was “inactive”. The Potency [12] was “inactive” and the Potency [13] was “inactive”.
For CC(C)=CCC1=C(O)c2ccccc2C(=O)C1=O, the Potency [1] was “inactive”, the Potency [3] was “inactive” and the Potency [4] was “inactive”. The Potency [19] was “inactive”, the Potency [8] was “inactive” and the Potency [10] was 43 µM (active). For the same compound, the Potency [13] was “inactive” and the Potency [16] was 43 µM (active).
In the case of Cc1c(C)c2c(c(C)c1O)CC[C@@](C)(CCC[C@H](C)CCC[C@H](C)CCCC(C)C)O2, the Potency [2] is reported as “inactive”, the Potency [17] is reported as “inactive” and the Potency [3] is reported as “inactive”. For the same compound, the Potency [4] was “inactive”, the Potency [5] was “inactive” and the Potency [6] was “inactive”. For the same compound, the Potency [19] was “inactive”, the Potency [7] was “inactive” and the Potency [8] was “inactive”. The Potency [9] was “inactive”, the Potency [10] was “inactive” and the Potency [20] was “inactive”. For the same compound, the Potency [12] was “inactive”, the outcome [14] was “inactive” and the Potency [15] was “inactive”. For the same compound, the Potency [16] was “inactive”.
With CCOC(=O)c1ccc(C2CCC(NC[C@H](O)COc3ccc(O)c(NS(C)(=O)=O)c3)CC2)cc1 (stereo partly specified) the Potency [18] was “inactive”, the Potency [3] was “inactive” and the Potency [4] was “inactive”. For the same compound, the Potency [6] was 50.2 µM (active), the Potency [19] was “inactive” and the Potency [7] was 10 µM (active). For the same compound, the Potency [8] was “inactive”, the Potency [20] was 50.2 µM (active) and the Potency [16] was “inactive”.
With Cc1c(F)c(N2CCNC(C)C2)cc2c1c(=O)c(C(=O)O)cn2C1CC1 (stereo unspecified) the Potency [2] was “inactive”, the Potency [17] was “inactive” and the Potency [3] was “inactive”. The Potency [4] was “inactive”, the Potency [5] was “inactive” and the Potency [6] was “inactive”. The Potency [19] was “inactive”, the Potency [7] was “inactive” and the Potency [10] was “inactive”. The Potency [20] was “inactive”, the Potency [12] was “inactive” and the Potency [13] was “inactive”. The outcome [14] was “inactive”, the Potency [15] was “inactive” and the Potency [16] was “inactive”.
For Cc1ccc(O)c(N)c1, the Potency [18] was “inactive”, the Potency [4] was “inactive” and the Potency [5] was 43.3 µM (active). For the same compound, the Potency [6] was 27.3 µM (active), the Potency [19] was “inactive” and the Potency [20] was 24.4 µM (active). For the same compound, the Potency [13] was “inactive” and the outcome [14] was “inactive”.
